# Experimental data published in the supplement of paper PMC6124720.
# Values without a mark were called inactive.
# Tested on: Pseudogymnoascus destructans 20631-21
# Assay: growth activity index (DuctApe, 0 = no growth, 9 = maximal growth) (index 0-9); higher = more fungal growth (less inhibition), active = 0 or less; extreme values may be limits of the assay
# Settings: concentration level (1-4, increasing; Biolog proprietary): 3; temperature: 13 °C; YPD
# 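Note: biolog Phenotype Microarray plates PM21–25, OD595 followed daily over 11 days, growth curves converted to index, mean of two independent experiments.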
row,Structure (SMILES),growth activity index
1,[N-]=[N+]=CC(=O)OC[C@H](N)C(=O)O [Azaserine] (Biolog plate: PM22),4.67
2,[Cl][Cr]([Cl])[Cl] [Chromium (III) chloride] (Biolog plate: PM23),2
3,"Nc1ncn[nH]1 [3-Amino-1,2,4-triazole] (Biolog plate: PM22)",0 (active)
4,CCCCC(C#N)(Cn1cncn1)c1ccc(Cl)cc1 (stereo not drawn) [Myclobutanil] (Biolog plate: PM22),0 (active)
5,CC1C=CC=CCCC=CC=CC=CC=CC(OC2OC(C)C(O)C(N)C2O)CC2OC(O)(CC(O)C(O)CCC(O)CC(O)CC(O)CC(=O)OC(C)C(C)C1O)CC(O)C2C(=O)O (stereo not drawn) [Nystatin] (Biolog plate: PM21),0 (active)
6,[K+].[K+].[O]=[Cr](=[O])([O-])[O-] [Potassium Chromate] (Biolog plate: PM24),4
7,[Na+].[Na+].[O]=[Cr](=[O])([O-])[O][Cr](=[O])(=[O])[O-] [Sodium Dichromate] (Biolog plate: PM21),5
8,Nc1ccncc1 [4-Aminopyridine] (Biolog plate: PM25),4.33
9,O=[Se]([O-])[O-].[Na+].[Na+] [Sodium Selenite] (Biolog plate: PM21),6
10,C[C@@H]1C[C@@H]([C@H](O)CC2CC(=O)NC(=O)C2)C(=O)[C@@H](C)C1 [Cycloheximide] (Biolog plate: PM22),4.33
11,[O-][I+3]([O-])([O-])O [Sodium metaperiodate] (Biolog plate: PM23),4.33
12,[N-]=[N+]=[N-] [Sodium Azide] (Biolog plate: PM23),0 (active)
13,N.N.[Cl][Pt][Cl] [Cisplatin] (Biolog plate: PM24),4
14,CNC1CC(N)C(O)C(OC2OC(CO)C(O)C3OC4(OC(C(N)CO)C(O)C(O)C4O)OC23)C1O (stereo not drawn) [Hygromycin B] (Biolog plate: PM25),1
15,N#CO [Sodium Cyanate] (Biolog plate: PM23),4.33
16,[Cl][Ni][Cl] [Nickel chloride] (Biolog plate: PM21),4.5
17,[Cl][Cd][Cl] [Cadmium Chloride] (Biolog plate: PM23),0.667
18,CN(CC[C@H](N)CC(=O)N[C@H]1C=C[C@H](n2ccc(N)nc2=O)O[C@@H]1C(=O)O)C(=N)N [Blasticidin S] (Biolog plate: PM24),4
19,O=[As]([O-])([O-])[O-].[Na+].[Na+].[Na+] [Sodium Arsenate] (Biolog plate: PM22),4
20,O=[Se](=O)([O-])[O-].[Na+].[Na+] [Sodium Selenate] (Biolog plate: PM23),2.67
21,CCCC1COC(Cn2cncn2)(c2ccc(Cl)cc2Cl)O1 (stereo not drawn) [Propiconazole] (Biolog plate: PM24),1
22,O=[As][O-].[Na+] [Sodium Arsenite] (Biolog plate: PM23),4.33
23,C[n+]1ccc(-c2cc[n+](C)cc2)cc1 [Methyl viologen] (Biolog plate: PM24),0.333
24,CCCCCCCCCCCCCCCC[n+]1ccccc1 [Cetylpyridinium chloride] (Biolog plate: PM21),0 (active)

# Same assay, conditions: concentration level (1-4, increasing; Biolog proprietary): 4; temperature: 13 °C; YPD
row,Structure (SMILES),growth activity index
1,[N-]=[N+]=CC(=O)OC[C@H](N)C(=O)O [Azaserine] (Biolog plate: PM22),4.67
2,[Cl][Cr]([Cl])[Cl] [Chromium (III) chloride] (Biolog plate: PM23),3.33
3,"Nc1ncn[nH]1 [3-Amino-1,2,4-triazole] (Biolog plate: PM22)",0 (active)
4,CCCCC(C#N)(Cn1cncn1)c1ccc(Cl)cc1 (stereo not drawn) [Myclobutanil] (Biolog plate: PM22),0 (active)
5,CC1C=CC=CCCC=CC=CC=CC=CC(OC2OC(C)C(O)C(N)C2O)CC2OC(O)(CC(O)C(O)CCC(O)CC(O)CC(O)CC(=O)OC(C)C(C)C1O)CC(O)C2C(=O)O (stereo not drawn) [Nystatin] (Biolog plate: PM21),0 (active)
6,[K+].[K+].[O]=[Cr](=[O])([O-])[O-] [Potassium Chromate] (Biolog plate: PM24),4.33
7,[Na+].[Na+].[O]=[Cr](=[O])([O-])[O][Cr](=[O])(=[O])[O-] [Sodium Dichromate] (Biolog plate: PM21),4.25
8,Nc1ccncc1 [4-Aminopyridine] (Biolog plate: PM25),1.33
9,O=[Se]([O-])[O-].[Na+].[Na+] [Sodium Selenite] (Biolog plate: PM21),4.75
10,C[C@@H]1C[C@@H]([C@H](O)CC2CC(=O)NC(=O)C2)C(=O)[C@@H](C)C1 [Cycloheximide] (Biolog plate: PM22),4.33
11,[O-][I+3]([O-])([O-])O [Sodium metaperiodate] (Biolog plate: PM23),5
12,[N-]=[N+]=[N-] [Sodium Azide] (Biolog plate: PM23),0.333
13,N.N.[Cl][Pt][Cl] [Cisplatin] (Biolog plate: PM24),4
14,CNC1CC(N)C(O)C(OC2OC(CO)C(O)C3OC4(OC(C(N)CO)C(O)C(O)C4O)OC23)C1O (stereo not drawn) [Hygromycin B] (Biolog plate: PM25),0 (active)
15,N#CO [Sodium Cyanate] (Biolog plate: PM23),4.67
16,[Cl][Ni][Cl] [Nickel chloride] (Biolog plate: PM21),5
17,[Cl][Cd][Cl] [Cadmium Chloride] (Biolog plate: PM23),0 (active)
18,CN(CC[C@H](N)CC(=O)N[C@H]1C=C[C@H](n2ccc(N)nc2=O)O[C@@H]1C(=O)O)C(=N)N [Blasticidin S] (Biolog plate: PM24),4
19,O=[As]([O-])([O-])[O-].[Na+].[Na+].[Na+] [Sodium Arsenate] (Biolog plate: PM22),2
20,O=[Se](=O)([O-])[O-].[Na+].[Na+] [Sodium Selenate] (Biolog plate: PM23),3
21,CCCC1COC(Cn2cncn2)(c2ccc(Cl)cc2Cl)O1 (stereo not drawn) [Propiconazole] (Biolog plate: PM24),0.333
22,O=[As][O-].[Na+] [Sodium Arsenite] (Biolog plate: PM23),5
23,C[n+]1ccc(-c2cc[n+](C)cc2)cc1 [Methyl viologen] (Biolog plate: PM24),0.667
24,CCCCCCCCCCCCCCCC[n+]1ccccc1 [Cetylpyridinium chloride] (Biolog plate: PM21),0 (active)
